# Measurements taken from the supplement of paper PMC6411743.
# ± gives the standard deviation of the averaged measurements. Of roughly 5,400 targets only a part is listed; those with the largest changes were picked by preference.
# Molecular target: T1, NUFIP2 (UniProt Q7Z417)
# T1 sequence (whole entry): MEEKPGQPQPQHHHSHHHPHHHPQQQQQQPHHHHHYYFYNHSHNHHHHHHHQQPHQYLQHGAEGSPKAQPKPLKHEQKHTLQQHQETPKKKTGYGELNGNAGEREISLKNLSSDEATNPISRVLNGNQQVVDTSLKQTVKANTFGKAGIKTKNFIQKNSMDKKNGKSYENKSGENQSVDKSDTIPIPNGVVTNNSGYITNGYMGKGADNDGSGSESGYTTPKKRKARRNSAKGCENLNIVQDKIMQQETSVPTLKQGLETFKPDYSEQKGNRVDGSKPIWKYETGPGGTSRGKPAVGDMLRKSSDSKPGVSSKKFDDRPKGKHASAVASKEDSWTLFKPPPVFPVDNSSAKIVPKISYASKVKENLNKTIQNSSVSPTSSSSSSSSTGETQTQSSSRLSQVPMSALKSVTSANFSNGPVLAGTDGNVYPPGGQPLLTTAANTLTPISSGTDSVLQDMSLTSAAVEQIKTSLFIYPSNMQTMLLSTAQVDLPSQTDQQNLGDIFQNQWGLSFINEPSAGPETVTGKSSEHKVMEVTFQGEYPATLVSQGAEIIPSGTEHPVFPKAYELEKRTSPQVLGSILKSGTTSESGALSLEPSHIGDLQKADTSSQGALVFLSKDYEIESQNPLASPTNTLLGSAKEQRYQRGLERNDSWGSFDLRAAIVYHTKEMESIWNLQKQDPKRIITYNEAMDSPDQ
# Assay: NP40-soluble protein abundance relative to vehicle (solubility fold change) (ratio); higher = more soluble protein in presence of GTP
# Method: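 Solubility proteome profiling in Jurkat crude lysate. Lysate was treated with Mg-GTP (0.1-10 mM) for 10 min at room temperature and 3 min at 37 °C, then solubilised with 0.8% NP40 and benzonase, followed by ultracentrifugation. Proteins were quantified by TMT10 LC-MS/MS; the value is the NP40-soluble abundance relative to the NP40-processed vehicle, from 3 independent experiments.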
compound,measurement,setting,value
Nc1nc2c(ncn2[C@@H]2O[C@H](COP(=O)(O)OP(=O)(O)OP(=O)(O)O)[C@@H](O)[C@H]2O)c(=O)[nH]1 [guanosine triphosphate],NP40-soluble protein abundance,concentration: 0.1mM,0.964 ± 0.079
same,NP40-soluble protein abundance,concentration: 0.5mM,0.977 ± 0.14
same,NP40-soluble protein abundance,concentration: 1mM,1.06 ± 0.12
same,NP40-soluble protein abundance,concentration: 2mM,1.07 ± 0.15
same,NP40-soluble protein abundance,concentration: 4mM,1.17 ± 0.15
same,NP40-soluble protein abundance,concentration: 6mM,1.21 ± 0.15
same,NP40-soluble protein abundance,concentration: 8mM,1.28 ± 0.089
same,NP40-soluble protein abundance,concentration: 10mM,1.34 ± 0.13
